Bioassay records: PubChem BioAssay, National Center for Advancing Translational Sciences (NCATS)
Giardia kill: Small Molecules that selectively kill Giardia lamblia: qHTS; 0.15% of 340,000 active; Giardia lamblia trophozoite viability; activity change, % at 7.66 µM, hits read low; in the data active = activity change below about -80%; inconclusive = between about -30% and that limit;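 note: parasites exposed to compound for two days anaerobically before the ATP read; % is set by controls: 0 for no effect and ±100 for the full control effect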
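Luminescence from cellular ATP indicates surviving trophozoites (100 cells/well) following 48 hrs anaerobic compound treatment at 37 deg C; signal develops 15-30 min at room temperature.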
SW480 rereplic: A quantitative high throughput screen for small molecules that induce DNA re-replication in SW480 colon adenocarcinoma cells; Potency, µM (top dose mostly 46.1 µM), without a hit: at the top dose re-replication activation, hits mostly activators; 1.8% of 340,000 active; SW480 DNA re-replication, Hoechst DNA content imaging, 48 h; AID 624297, 2012; note: potency is the fitted concentration of half-maximal effect; % of control where 0% means no effect; nearly all actives have a fitted effect of over 55% in size
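Treated cells incubate 48 hr (37 C, 5% CO2), are stained 40 min with Hoechst, and nuclear fluorescence is enumerated; a rise in nuclei with high DNA signal marks re-replication.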
Vif-APOBEC3F blk: qHTS for Inhibitors of Vif-A3F Interactions: qHTS; HeLa A3F-eYFP + Vif (tagged APOBEC3F with the HIV-1 protein that degrades it), YFP fluorescence increase; Potency, µM (doses to about 46.1 µM), for the others: at the highest dose activity, negative = active; 0.2% of 390,000 active; AID 602313, 2012; note: potency is the fitted concentration of half-maximal effect; % of control where 0% means no effect; nearly all actives have a fitted effect of over 65% in size
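HeLa cells stably expressing Vif plus C-terminally eYFP-tagged A3F were seeded, incubated overnight at 37 deg C, dosed with compound, incubated overnight again at 37 deg C. Yellow fluorescence (Ex 488/Em 500-530) reported blocked Vif-mediated A3F-eYFP degradation.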
IL-1B inflam inh: qHTS for Inhibitors of Inflammasome Signaling: IL-1-beta AlphaLISA Primary Screen; activity change, % at 57.5 µM; THP-1 LPS/ATP IL-1B secretion, AlphaLISA, 16 h; stronger effect = lower value; 4.7% of 360,000 active; in the data active = activity change below about -50%; inconclusive = mostly about -30% to -49%; note: % is set by controls: 0 for no effect and ±100 for the full control effect
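Secreted IL-1B measured by AlphaLISA bead assay after 16 h compound exposure of THP-1 cells; compounds (final up to 57.5 uM) added 1 h before LPS (250 ng/mL) and ATP (1.25 mM) stimulation; lower signal means less secretion.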
Vif-APOBEC3G blk: qHTS for Inhibitors of Vif-A3G Interactions: qHTS. 0.076% of 410,000 active. HeLa A3G-eYFP + Vif (tagged APOBEC3G with the HIV-1 protein that degrades it), YFP fluorescence, overnight. AID 602310, 2012. Potency, µM (series often up to 46.1 µM), for inactives: top-dose activity, negative = active, hits mostly inhibitors. DNA dC->dU-editing enzyme APOBEC-3G (Homo sapiens), Q9HC16; note: potency is the fitted concentration of half-maximal effect; % is set by controls: 0 for no effect and ±100 for the full control effect; nearly all actives have a fitted effect of over 60% in size
Target sequence (Q9HC16 whole entry, looked up): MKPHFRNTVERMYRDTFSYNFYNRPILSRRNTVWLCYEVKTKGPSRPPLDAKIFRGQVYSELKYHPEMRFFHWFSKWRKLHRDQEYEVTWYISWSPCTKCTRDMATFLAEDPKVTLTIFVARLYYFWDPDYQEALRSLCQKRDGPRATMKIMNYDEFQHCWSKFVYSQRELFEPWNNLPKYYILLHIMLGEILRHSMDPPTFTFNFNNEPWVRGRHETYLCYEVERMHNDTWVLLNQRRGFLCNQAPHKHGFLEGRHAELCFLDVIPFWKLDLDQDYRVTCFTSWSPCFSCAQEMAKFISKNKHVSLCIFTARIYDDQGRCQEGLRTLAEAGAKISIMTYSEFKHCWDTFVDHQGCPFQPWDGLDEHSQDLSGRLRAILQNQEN
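HeLa cells stably expressing Vif and C-terminally eYFP-tagged A3G, seeded overnight at 37 deg C, then exposed to compound by pintool overnight at 37 deg C. Rise in yellow fluorescence (Ex 488/Em 500-530, Acumen) marks blocked Vif-driven A3G degradation.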
MCF10A rerep: A quantitative high throughput screen for small molecules that induce DNA re-replication in MCF 10a normal breast cells; MCF 10A DNA re-replication, Hoechst nuclear intensity, 48 h; AID 624296, 2012; 2.9% of 350,000 active; Potency, µM (doses to about 46.1 µM), for the others: at the highest dose activity, positive = re-replication, hits mostly activators; note: potency is the fitted concentration of half-maximal effect; % of control where 0% means no effect; nearly all actives have a fitted effect of over 50% in size
Starred values were filed as active, the others as inactive; ? = inconclusive; nt = not tested or not shown. This is a sample that favours compounds with a hit; in the whole collection about 6.9% have one here. Unless noted, calls come from the whole dose curve; as a rule, active = well fitted curve in the direction sought with a large enough effect; inconclusive = small, poorly fitted or top-dose-only effect, or another doubt; inactive = no such curve, though single readings can be large; an effect the other way counts as inactive or inconclusive.

SMILES	Giardia kill	SW480 rereplic	Vif-APOBEC3F blk	IL-1B inflam inh	Vif-APOBEC3G blk	MCF10A rerep
CC(=O)c1cccc(NC(=O)c2cccc3c(-c4cnn(C)c4)coc23)c1	nt	nt	nt	-81*	-17%	nt
O=[N+]([O-])c1nn(-c2ccc3c(c2)OCCO3)n(O)c1=NCc1ccccc1Cl	?	-6%	-3%	-20	-7%	3%
Cc1ccccc1NC(=O)CSc1nnc(-c2ccco2)n1N	-28	-2%	-20%	-4	1%	-5%
C=CCn1c(=N)c(C(=O)NCCCOC)cc2c(=O)n3ccccc3nc21	16	1.3µM*	4%	-9	0%	2.1µM*
Cc1ccc(-c2nc3cccc(C)n3c2Nc2ccc(F)cc2)o1	-11	nt	nt	nt	nt	nt
CCN1C(=O)/C(=C2/Sc3ccc(OC)cc3N2C)SC1=Nc1cccc(O)c1	10	-2%	?	-3	10µM*	-1%
CCN(CC)/C(Sc1ccccc1)=C(\C(Cl)=C(Cl)Cl)[N+](=O)[O-]	1	?	-11%	-89*	3%	9%
Cc1cc(NC(=O)C2CC2)ncc1NC(=O)c1ccccn1	-1	-1%	2%	-28	1%	-5%
COc1ccccc1NC(=O)c1ccc(-c2nn(C)c(=O)c3ccccc23)cc1	?	-9%	-4%	-56*	5%	11%
CCC(=O)N1c2ccccc2NC2=C(C(=O)CCC2)C1c1ccc(N(C)C)cc1 (stereo not given)	-15	-9%	1%	11	1%	4%
CCOc1ccccc1N(CC)C(=O)Cn1ncc2c([nH]c3ccccc32)c1=O	nt	nt	0%	nt	-19%	nt
CCCNC(=O)c1cc(Cl)c(NC(=O)C2=C(C)OCCS2)cc1OC	?	-33%	3%	-53*	-3%	4%
Cc1ccc(NC(=O)c2ccc(NC(=O)N3CCSc4ncccc43)cc2)cc1Cl	nt	nt	0%	nt	-2%	nt
CC(=O)O[C@@H]1C[C@H]2C(C)=C[C@H]3OC(=O)[C@@H](C)[C@H]3C[C@H]2[C@]1(C)O	-19	-14%	4%	17	4%	-3%
Cc1ccc(S(=O)(=O)/N=C(/Nc2ccc([N+](=O)[O-])cc2)c2ccccc2)cc1	0	26%	8%	12	3%	?
CCN(CC)c1ccc(/C=C/c2ccc3ccc(OC)cc3[n+]2CC)cc1	-13	-18%	-8%	-83*	3%	1%
CCCc1nc(SC)ncc1C(=O)N1CCN(c2ccc(Cl)cc2)CC1	nt	nt	0%	nt	3%	nt
O=C(CN(c1ccc(Cl)cc1)S(=O)(=O)c1ccc(Cl)c([N+](=O)[O-])c1)NCCc1ccc(F)cc1	4	6%	-22%	1	-10%	3.7µM*
Cc1cc(N2C(=O)C(O)=C(C(=O)c3ccc(C)o3)C2c2cccc(Oc3ccccc3)c2)no1 (stereo not given)	3	?	1%	5	1%	26µM*
Cc1ccccc1-c1nc2sc(-c3ccccc3)cc2c(=O)o1	8	-3%	-4%	6	-5%	7%
O=C(NNC(=O)c1cc(Cl)ccc1O)c1cccs1	11	21µM*	-12%	29	5%	-3%
CC(=O)CC[N+](C)(C)C	7	?	17%	-96*	-1%	23%
O=C(Nc1ccc(S(=O)(=O)N2CCCC2)cc1)c1ccc([N+](=O)[O-])o1	-81*	0.73µM*	?	-57*	-19%	1.8µM*
S=C(Nc1ccccc1Cl)NC1CCN(Cc2ccccc2)CC1	-3	1%	11%	-7	3%	12%
O=C(NCc1cc(C(F)(F)F)ccc1Cl)c1cccc2c1C(=O)c1ccc(N3CCCCC3)cc1S2(=O)=O	-25	3%	-5%	59	-10%	16%
SMILES	Giardia kill	SW480 rereplic	Vif-APOBEC3F blk	IL-1B inflam inh	Vif-APOBEC3G blk	MCF10A rerep
COc1ccccc1C(=O)NCc1nnnn1-c1ccc(C)c(C)c1	nt	nt	1%	nt	3%	nt
CCOCCCNC(=O)c1cc2c(=O)n(CC)c3ccccc3c2s1	-11	?	-9%	0	?	23µM*
O=C1CCC[C@@H]2CC(Nc3ccccc3)C[C@@H]3CCN1[C@H]23 (stereo not given in full)	nt	nt	nt	nt	3%	nt
Cc1cc(C)n(S(=O)(=O)/C=C/c2ccccc2)n1	27	?	-8%	-108*	?	16µM*
COc1cc(OC)c(C2=Nc3ccc(Br)cc3C(c3ccccc3)N2CC(=O)NN)cc1OC (stereo not given)	-1	-9%	-5%	2	8%	2.9µM*
COc1ccc2nc(N3C(=O)/C(=C/c4ccccc4)NC3=S)sc2c1	-2	22%	13µM*	22	5µM*	?
COc1ccccc1[C@@H]1C(c2cccc(C)c2)=NN(c2ccc(Br)cc2)[C@H]1C(=O)N1CCOC1=O	9	21µM*	0%	-20	-4%	?
Cc1ccc(/C=C2\SC(=S)N(CC3CCCO3)C2=O)o1 (stereo not given)	21	?	-33%	-96*	-14%	?
CCC(NC(=O)Nc1nnc(C(F)(F)F)s1)(C(F)(F)F)C(F)(F)F	1	?	0%	-73*	0%	?
COc1ccccc1N1CCN(C2CCCCC2NS(=O)(=O)c2ccc(Cl)cc2)CC1 (stereo not given)	?	1%	-10%	-72*	0%	0%
OC(CN1C2=NCCN2c2ccccc21)c1ccc(Br)cc1 (stereo not given)	24	-3%	0%	-62*	3%	-4%
Cc1ccc(C)c(C(=O)NC(C)CCc2ccccc2)c1 (stereo not given)	-1	11%	0%	22	2%	2%
CN=C(NC(=O)Nc1c(C)cccc1C)NC(=O)Nc1c(C)cccc1C	11	-7%	2%	-5	-5%	-3%
C1=Nc2ccccc2/C1=C/c1ccccc1	nt	nt	nt	nt	-2%	nt
O=C(N/N=C\c1cc(Cl)ccc1O)c1ccc(S(=O)(=O)N2CCCCC2)cc1	-23	7.3µM*	-18%	62	-10%	15µM*
NC(N)=N/N=C/c1ccc(OCc2ccccc2Cl)cc1	16	13µM*	-9%	-103*	-27%	-1%
COc1ccc(N/C=C2/Sc3ccccc3NC2=O)cc1	13	-87%	-8%	0	-2%	-1%
CC(=O)Nc1ccc(/C=C/c2ccnc3ccccc23)cc1[N+](=O)[O-]	nt	nt	nt	nt	-1%	nt
O=C(CN1C(=O)CC(c2ccco2)Sc2ccccc21)Nc1cccc(C(F)(F)F)c1 (stereo not given)	nt	nt	2%	nt	-25%	nt
CCNC(=S)NNC(=O)c1cc(-c2cccc(C)c2)nc2ccccc12	-17	-9%	-1%	-11	2%	2%
COC(=O)CN1C(=O)C(C)(C)Oc2ccc(C(=O)Nc3ccccc3F)cc21	28	0%	-6%	-66*	-3%	5%
